Results: ChEMBL document CHEMBL4888484, “Replenishing the malaria drug discovery pipeline: Screening and hit evaluation of the MMV Hit Generation Library 1 (HGL1) against asexual blood stage Plasmodium falciparum ,using a nano luciferase reporter read-out” (2022)
In all, about 150,000 compounds went through this assay and about 540 (0.36%) showed an effect of 50% or more. The entries come from a sample that favours strong results as a whole.

test system: Plasmodium falciparum; experiment: Primary screen in NF54 nanoGlo assay, in single point, at 2uM, 72h; a lower Z score goes with more inhibition; type: functional, Erythrocyte; settings: timepoint 72 hour

SMILES | % Inhibition [%] | Z score
COc1ccc(C(=O)Nc2ccc3nc(N4CCC(C)CC4)cc(C)c3c2)cc1OC | 7 | -1.1
COC[C@H]1CN(C)CC12CCN(C(=O)Cc1ccc(Cl)cc1)CC2 | 9 | -1.07
Cc1nsc2ncc(C(=O)N3CCC(C)CC3)c(N3CCC(C(=O)Nc4cc(F)ccc4F)CC3)c12 | 60 | -4.06
Fc1ccc(N2CCN(c3nn4cnnc4c4ccccc34)CC2)cc1 | -10 | 1.31
CC(=O)Nc1ccc(C)cc1S(=O)(=O)N1CC=C(c2c(C)n(Cc3ccccc3C)c3ccccc23)CC1 | 92 | -8.31
CC(C)c1noc(CN2CC[C@H](NC(=O)c3ccccn3)[C@@H](O)C2)n1 | -2 | 0.42
Cc1cc(C(=O)N[C@@H](C)c2nc(-c3cccnc3)cs2)cc(O)n1 | 51 | -3.53
CC1(C)OCc2cc(CNc3ccc4oc(=O)[nH]c4c3)ccc2O1 | 96 | -13.84
COc1ccc2c(c1)[n+](CC(=O)c1ccc(-c3ccc(Br)cc3)cc1)c(CO)n2C | 70 | -5.57
COc1ccccc1CN1Cc2ccccc2O[C@@H](C)C1=O | -5 | 0.61
CC1CCN(Cc2ccc(-c3ncnn3C(C)(C)C)o2)CC1 | -6 | 1.14
Nc1ncc(C(=O)N2CCC3(CCCC3)C2)s1 | 6 | -0.8
Cc1ccccc1Cn1cnc2c1c(=O)n(C1CCCC1)c(=O)n2-c1ccccc1 | -7 | 0.85
CCN(CC)c1ccc(CNC(=O)[C@H](C)c2c(C)noc2C)cc1F | -12 | 1.74
COc1nc(NC[C@H]2CCCN2C(C)C)ncc1F | 64 | -12.06
Cc1nc2ccc(NC(=O)C3C4C=CC(C4)C3C(=O)O)cc2s1 (configuration not stated) | 7 | -1.15
Cc1c([C@@H](NCC(=O)N2CCC(C(N)=O)CC2)C(C)C)oc2ccccc12 | -13 | 1.5
Cc1cc(=O)c(C(=O)Nc2ccnc(NC(=O)OC(C)(C)C)c2)c[nH]1 | -2 | 0.38
COc1ccc(-c2c[n+](-c3ccc(Cl)cc3)c3n2CCCCC3)cc1 | 64 | -6.22
CCc1nccc(-c2nccn2CCOc2ccccc2F)n1 | -5 | 0.87
O=S(=O)(c1ccc(Cl)s1)N1CCc2nc(-c3ccc(Cl)cc3)ncc2C1 | -11 | 1.78

SMILES | % Inhibition [%] | Z score
CCn1cnc2c(-c3ccccc3)cn(CC(=O)NCc3ccco3)c2c1=O | -9 | 1.31
O=C(Cc1ccc(N(Cc2cccc(F)c2)C(=O)C2CCCC2)cc1)NCCN1CCCC1 | 25 | -2.85
COc1cc(Cl)c(C)cc1NC(=O)c1cnn[nH]1 | -17 | 3.31
NS(=O)(=O)c1cnc(N[C@H]2CCc3ccc(F)cc32)s1 | -3 | 0.33
CC1CC(C(=O)N2CCN(C(=O)Cc3c[nH]c4ccccc34)CC2)C1 (configuration not stated) | -3 | 0.48
COc1ccc(C[C@@H]2C3=C(CCCC3)CCN2C(=O)c2cc(C)on2)cc1 | -5 | 0.97
O=C(Nc1ccc(Cl)cc1)N1Cc2nc[nH]c2C[C@H]1c1nc(-c2ccc3ccccc3c2)no1 | 19 | -2.22
Cc1ccc(NC(=O)Cc2nnc(-c3ccc4ncccc4c3)o2)c(Cl)c1 | -6 | 0.57
CC(COC1CCOC1)NC(=O)C1CCC(=O)C(C)C1 (configuration not stated) | -1 | 0.21
NC(=O)c1ccccc1NC(=O)C1CCN(c2cc(C3CC3)ncn2)CC1 | 57 | -10.93
N#C[C@@H](C(=O)c1cc2ccccc2[nH]1)c1nc2ccccc2s1 | 16 | -2.03
Cc1cccc(OCC(O)CNC2C3CCCOC3C2(C)C)c1 (configuration not stated) | -10 | 0.93
O=C(Cn1cc2c(n1)CCCCCC2)NCCc1ccc(Cl)cc1 | 6 | -0.96
O=C(c1cccc(C#Cc2ccccc2)c1)N1CCN(C(c2ccccc2)c2ccccc2)CC1 | -8 | 1.42
CN(Cc1ccc2ccn(C)c2c1)C[C@H]1CCCCO1 | -2 | 0.4
Cc1nn(-c2nc3ccccc3s2)c(O)c1C(c1ccc(Cl)c(Cl)c1)c1c(C)nn(-c2nc3ccccc3s2)c1O | -10 | 0.88
Cc1c(CN(C)C(=O)c2ccc(-c3ccc4c(c3)OCC4)cc2)cnn1C | -20 | 2.12
Oc1ccccc1-c1cc(-c2ccccc2)c2c(ccc3ccccc32)n1 | -5 | 0.64
COc1ccc(-c2cc3n(n2)CCC(=O)N3Cc2ccc(C(=O)NCCN3CCCCC3)cc2)cc1 | 10 | -1.2
Cc1cc(NC(=O)c2ccc(Cl)c(F)c2)nc(=O)[nH]1 | -4 | 0.38
CC(NCCn1cccn1)C(=O)N1c2ccccc2CC1C (configuration not stated) | 62 | 1.55

SMILES | % Inhibition [%] | Z score
Cc1cc(NC(=O)C2CCC(C3CC3)CC2)n2ncnc2n1 (configuration not stated) | -7 | 0.83
O=C1NC(=O)[C@@H]2CN(S(=O)(=O)c3cc(F)cc(Cl)c3)C[C@H]12 | 37 | 0.7
CCCN1CCCC[C@H]1C(=O)NCCCn1ccnc1 | -6 | 1.01
NC(=O)[C@@H]1CCCN1S(=O)(=O)c1ccc2c(c1)CCC(=O)N2 | -13 | 1.82
CC(C)(C)OC(=O)N1CC2CC1CCC2=O (configuration not stated) | -3 | 0.51
CC1(C)NC(=O)N(CC(=O)N2CCC[C@H]2c2ccc3c(c2)OCCCO3)C1=O | -13 | 1.7
Cc1ccccc1N1C(=O)CN(C(=O)C2COc3ccccc3O2)CC1C (configuration not stated) | -1 | 0.18
CNc1nc(N2C[C@H](C)[C@@](O)(C3CC3)C2)nc2c1CCC2 | 100 | -0.11
c1cc(Oc2ccc3nnnn3n2)cc(-c2nnco2)c1 | -14 | 1.28
COc1ccc(F)cc1S(=O)(=O)N1CCc2noc(N)c2C1 | 72 | -5.81
Cc1cc(O)nc2ccc(NC(=O)c3cccc(F)c3)cc12 | 5 | -0.52
COc1cc(CNCCCN2CCOCC2)ccc1OCc1ccc(Cl)cc1 | 50 | -4.4
CNc1cccc(C(=O)Nc2nncs2)n1 | -13 | 1.62
CC(C)C[C@H]1CCCN(CC(=O)N2CC(=O)Nc3ccccc32)C1 | -1 | 0.19
CC1CC(C(=O)N[C@@H](C)c2cnccn2)CC(C)(C)C1 (some centres not stated) | 8 | -0.99
CC(C)CNC(=O)[C@H](C)NCCn1cccn1 | -2 | 0.23
COc1ccc(Cn2nnc3cc(C(=O)Nc4ccc(C)cc4C)ccc32)cc1 | -2 | 0.34
Cc1ccccc1-n1c(=O)n(C2CCCCC2)c(=O)c2c1ncn2Cc1ccccc1 | -1 | 0.09
C=CCOCC(O)CN(Cc1c(-c2ccccc2)noc1N1CCCCC1C)CC1CCCO1 (configuration not stated) | 30 | -0.88
CC(=O)Nc1ccc(C)cc1S(=O)(=O)N1CC=C(c2c(C)n(Cc3ccc(Cl)cc3)c3ccccc23)CC1 | -14 | 1.87
c1ccc([C@@H]2CN(C3CC3)CC3(CCN(Cc4ccccn4)CC3)C2)cc1 | -10 | 1.74

SMILES | % Inhibition [%] | Z score
Cc1cc(C)cc(NC(=O)c2c(C)sc3ncnc(N4CCCC4)c23)c1 | -2 | 0.31
COc1cc(C=C(C(=O)Nc2ccccc2F)C(=O)Nc2ccccc2F)ccc1OCC(=O)Nc1cccc(C(F)(F)F)c1 | 80 | 1.63
Cc1cc(S(=O)(=O)N(C)CCC(=O)O)sc1C | -30 | 2.75
CCCCN(C(=O)Nc1nc2ccccc2s1)C1CC1 | -5 | 0.64
O=C(Cn1cnc(-c2nc(-c3ccccc3)cs2)c1)Nc1ccc(F)cc1 | -8 | 0.99
O=C(NC1CCCCC1)c1nn(-c2ccc(F)cc2)c2ccccc2c1=O | -15 | 2.13
CCc1cccc(Nc2nc3ccncc3n(C(C)C)c2=O)c1 | 1 | -0.13
Cc1ccc(S(=O)(=O)Nc2c(S(=O)(=O)c3ccccc3)c3nc4ccccc4nc3n2CCc2ccccc2)cc1 | 86 | -14.39
O=C(NCCn1c(=O)[nH]c2ccsc2c1=O)c1ccccc1Cl | -10 | 1.7
COc1cc(CNC2CCCCCC2)ccc1OC[C@@H](O)CN1CCCCCC1 | 1 | -0.22
COc1ccc(CCc2nc(NC(=O)C(C)C)n[nH]2)cc1OC | 13 | -1.63
CCc1ccc(NC(=O)c2sc3nc(C)c(C(=O)Nc4ccc(C)cc4C)c(-c4ccccc4Cl)c3c2N)cc1 | 40 | -2.96
C[C@H]1CN(C2=Nc3ccc(C(F)(F)F)cc3Oc3ccccc32)CCN1C(=O)C1CCCCC1 | -10 | 0.96
O=C(O)C1(NCc2cc(-c3ccc(Cl)cc3)no2)CCCC1 | 11 | -1.27
Cc1ccc(CN2CCC3(CC2)c2nc[nH]c2CCN3C(=O)C2CCC2)cc1C | -14 | 1.47
CC[C@@H](c1ccccn1)n1cc(-c2cc(CN(C)C)cs2)nn1 | -6 | 0.72
COc1cccc(S(=O)(=O)N2CCC(OCCOc3ccccc3)CC2)c1 | 53 | -0.06
COC(=O)c1ccccc1NC(=O)C[C@@H]1Nc2cccc3cccc(c23)NC1=O | -5 | 0.52
